Laboratory results taken from PubChem BioAssay (NCI).
The panel holds about 83,000 compounds, 20% with a hit somewhere; the sample as a whole holds those more often.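 Single-dose data. Exposure time 48 hours. Values below 10 considered active.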 Unmarked numbers belong to inactive results. The source made the active and inactive calls.

Tested on: TK-10 renal
Test: NCI-60 one-dose screen, 48 h (100 = growth as untreated, 0 = no growth, -100 = all killed)
Conditions: 10 µM unless noted

Row | Compound | growth
1 | Fc1ccc(-c2cc3nc(C(Cl)Cl)nc(-c4ccccc4)n3n2)cc1 | -23.9% (active)
2 | O=C(c1ccc(Cl)cc1)C1[C@H](c2ccc(Cl)cc2)[C@@H](c2ccccc2)NC12C(=O)Nc1ccc(Br)cc12 (stereo partly specified) | 50.4%
3 | COc1ccccc1C(=O)CSc1nc(Nc2ccc(S(N)(=O)=O)cc2)c2ccccc2n1 | 116%
4 | CC(C)(C)Nc1nc2c(OCCc3ccccc3)cccn2c1-c1ccccc1Cl | 10.6%
5 | CNC(=O)c1cc(-c2ccc(NC(=O)Nc3ccc(N4CCOCC4)c(C(F)(F)F)c3)cc2)nc2cccnc12 | 156%
6 | CS(=O)(=O)c1ccc(-n2cc(/C=C/C(=O)c3ccc(NC(=O)CO[N+](=O)[O-])cc3)c(-c3ccc(Cl)cc3)n2)cc1 | 111%
7 | Cc1[nH]nc2ncc(C#Cc3cncc(C(=O)Nc4ccc(CN5CCN(C)CC5)c(C(F)(F)F)c4)c3)cc12 | 27.8%
8 | CCN1C(=S)N(CC)C2C1N=C(SC)N2/N=C/C=C/c1ccccc1[N+](=O)[O-] (stereo unspecified) | 125%
9 | C/C(=C(/c1ccc(Cl)cc1)c1ccc(OCCN)cc1)c1ccc(C)cc1 | 116%
10 | O=[N+]([O-])c1ccc(O)c2ncccc12 | 55.6%
11 | Cc1cc(=O)oc2cc(OCCCOc3ccc(/C=C/C(=O)Nc4ccc(Cl)cc4)cc3)ccc12 | 118%
12 | Cc1ccc(-c2nc(C(Cl)Cl)nc3cc(-c4ccccc4)nn23)cc1 | 23.7%
13 | Nc1cc(-c2c[nH]c3ccc(F)cc23)nc2cc(-c3c[nH]c4ccc(F)cc34)nn12 | 118%
14 | COc1cccc(N2CCN(c3ncnc4c3[nH]c3ccc(F)cc34)C[C@@H]2C)c1 | -31.6% (active)
15 | Cc1ccc(/C=C/c2nn3c(-c4ccco4)nnc3s2)cc1C | 116%
16 | CCN1C(=S)N(CC)C2C1NN=C1SC(c3ccccc3)=CC(=O)N12 (stereo unspecified) | 103%
17 | CC(C)NC(=O)c1cc(-c2ccc(NC(=O)Nc3ccc(N4CCOCC4)c(C(F)(F)F)c3)cc2)nc2cccnc12 | 143%
18 | Cn1cc(-c2cc(N)n3nc(-c4cn(C)c5ccc(Cl)cc45)cc3n2)c2cc(Cl)ccc21 | 116%
19 | NS(=O)(=O)c1cccc(Nc2nc(SCC(=O)c3ccc(Cl)cc3)nc3ccccc23)c1 | 123%

Row | Compound | growth
20 | Cc1sc2c(c1C)c(=O)nc1c(-c3nc(-c4ccc(F)cc4)no3)n[nH]n12 | 122%
21 | CN1C(=O)N(c2ccccc2)C2N=C(N/N=C/c3ccccc3)SC21 (stereo unspecified) | 61.7%
22 | O=C1C2=C(C(=O)c3c(O)cccc31)C(c1ccco1)c1sc(=O)[nH]c1S2 (stereo unspecified) | 146%
23 | N[C@@H](Cc1cn(-c2c3ccccc3nc3ccccc23)nn1)C(=O)O | 140%
24 | Cc1sc2nc(NCc3ccccc3Cl)[nH]c(=O)c2c1C | 112%
25 | COc1ccccc1/C=C/C=N/NC1=NC2C(S1)N(C)C(=O)N2C (stereo unspecified) | 76.3%
26 | CC(=O)Nc1cc(F)cc(-c2ccc3[nH]cc(-c4ccccc4)c3n2)c1 | 48.6%
27 | O=C(CSc1nc2sc3c(c2c(=O)n1-c1ccc(Cl)cc1)CCCC3)N/N=C/c1ccc(F)cc1 | 125%
28 | Cc1ccccc1NC(=O)/C=C/c1ccc(OCCOc2ccc3c(C)cc(=O)oc3c2)cc1 | 132%
29 | CCN(CC)c1ccc(C=O)c(OCc2cn(CC(=O)Nc3ccc(Cl)cc3)nn2)c1 | 83.8%
30 | CC(C)(C)OC(=O)N1C(=O)c2c(c3c4ccccc4[nH]c3c3ccc4ccccc4c23)C1=O | 36.8%
31 | O=C(CSc1nc2sc3c(c2c(=O)n1-c1ccc(Cl)cc1)CCCC3)NNC(=O)Nc1cccc(C(F)(F)F)c1 | 48.3%
32 | CC(=O)Oc1ccccc1C(=O)Nc1cc(C(C)C)ccc1C | 21%
33 | N#Cc1c(-c2ccc(Cl)cc2)nc(SCc2ccc(F)cc2)nc1N1CCNCC1 | 92.7%
34 | COc1ccc(NC(=O)c2sc3nc(-c4cnccn4)cc(-c4cccs4)c3c2N)cc1 | 105%
35 | CNC(=O)c1cc(-c2ccc(NC(=O)Nc3ccc(N4CCN(C)CC4)c(C(F)(F)F)c3)cc2)nc2cccnc12 | -89.1% (active)
36 | O=C(CSc1nccc(=O)[nH]1)Nc1ccc(-c2nc3ccccc3[nH]2)cc1 | 116%
37 | O=C1c2c(c3c4cccnc4[nH]c3c3ccc4ccccc4c23)C(=O)N1CCO | 127%
38 | CN1CCN(Cc2ccc(NC(=O)c3cncc(C#Cc4cnc5ccc(N6CCSCC6)nn45)c3)cc2C(F)(F)F)CC1 | -25.9% (active)

Tested on: ACHN renal
Test: as above
Conditions: 10 µM unless noted

Row | Compound | growth
39 | Fc1ccc(-c2cc3nc(C(Cl)Cl)nc(-c4ccccc4)n3n2)cc1 | -27.2% (active)
40 | O=C(c1ccc(Cl)cc1)C1[C@H](c2ccc(Cl)cc2)[C@@H](c2ccccc2)NC12C(=O)Nc1ccc(Br)cc12 (stereo partly specified) | 14.3%
41 | COc1ccccc1C(=O)CSc1nc(Nc2ccc(S(N)(=O)=O)cc2)c2ccccc2n1 | 92.1%
42 | CC(C)(C)Nc1nc2c(OCCc3ccccc3)cccn2c1-c1ccccc1Cl | 4.1% (active)
43 | CNC(=O)c1cc(-c2ccc(NC(=O)Nc3ccc(N4CCOCC4)c(C(F)(F)F)c3)cc2)nc2cccnc12 | 50.8%
44 | CS(=O)(=O)c1ccc(-n2cc(/C=C/C(=O)c3ccc(NC(=O)CO[N+](=O)[O-])cc3)c(-c3ccc(Cl)cc3)n2)cc1 | 88.5%
45 | Cc1[nH]nc2ncc(C#Cc3cncc(C(=O)Nc4ccc(CN5CCN(C)CC5)c(C(F)(F)F)c4)c3)cc12 | 4.36% (active)
46 | CCN1C(=S)N(CC)C2C1N=C(SC)N2/N=C/C=C/c1ccccc1[N+](=O)[O-] (stereo unspecified) | 78.1%
47 | C/C(=C(/c1ccc(Cl)cc1)c1ccc(OCCN)cc1)c1ccc(C)cc1 | 96.6%
48 | O=[N+]([O-])c1ccc(O)c2ncccc12 | 23.7%
49 | Cc1cc(=O)oc2cc(OCCCOc3ccc(/C=C/C(=O)Nc4ccc(Cl)cc4)cc3)ccc12 | 45.3%
50 | Cc1ccc(-c2nc(C(Cl)Cl)nc3cc(-c4ccccc4)nn23)cc1 | -59.8% (active)
51 | Nc1cc(-c2c[nH]c3ccc(F)cc23)nc2cc(-c3c[nH]c4ccc(F)cc34)nn12 | 66.3%
52 | COc1cccc(N2CCN(c3ncnc4c3[nH]c3ccc(F)cc34)C[C@@H]2C)c1 | -12.9% (active)
53 | Cc1ccc(/C=C/c2nn3c(-c4ccco4)nnc3s2)cc1C | 102%
54 | CCN1C(=S)N(CC)C2C1NN=C1SC(c3ccccc3)=CC(=O)N12 (stereo unspecified) | 103%
55 | CC(C)NC(=O)c1cc(-c2ccc(NC(=O)Nc3ccc(N4CCOCC4)c(C(F)(F)F)c3)cc2)nc2cccnc12 | 62.7%
56 | Cn1cc(-c2cc(N)n3nc(-c4cn(C)c5ccc(Cl)cc45)cc3n2)c2cc(Cl)ccc21 | 102%
57 | NS(=O)(=O)c1cccc(Nc2nc(SCC(=O)c3ccc(Cl)cc3)nc3ccccc23)c1 | 77.6%

Row | Compound | growth
58 | Cc1sc2c(c1C)c(=O)nc1c(-c3nc(-c4ccc(F)cc4)no3)n[nH]n12 | 96.5%
59 | CN1C(=O)N(c2ccccc2)C2N=C(N/N=C/c3ccccc3)SC21 (stereo unspecified) | 49.1%
60 | O=C1C2=C(C(=O)c3c(O)cccc31)C(c1ccco1)c1sc(=O)[nH]c1S2 (stereo unspecified) | 39.6%
61 | N[C@@H](Cc1cn(-c2c3ccccc3nc3ccccc23)nn1)C(=O)O | 93.5%
62 | Cc1sc2nc(NCc3ccccc3Cl)[nH]c(=O)c2c1C | 94.8%
63 | COc1ccccc1/C=C/C=N/NC1=NC2C(S1)N(C)C(=O)N2C (stereo unspecified) | 46.3%
64 | CC(=O)Nc1cc(F)cc(-c2ccc3[nH]cc(-c4ccccc4)c3n2)c1 | 15.9%
65 | O=C(CSc1nc2sc3c(c2c(=O)n1-c1ccc(Cl)cc1)CCCC3)N/N=C/c1ccc(F)cc1 | 108%
66 | Cc1ccccc1NC(=O)/C=C/c1ccc(OCCOc2ccc3c(C)cc(=O)oc3c2)cc1 | 89.4%
67 | CCN(CC)c1ccc(C=O)c(OCc2cn(CC(=O)Nc3ccc(Cl)cc3)nn2)c1 | 24.3%
68 | CC(C)(C)OC(=O)N1C(=O)c2c(c3c4ccccc4[nH]c3c3ccc4ccccc4c23)C1=O | 34.5%
69 | O=C(CSc1nc2sc3c(c2c(=O)n1-c1ccc(Cl)cc1)CCCC3)NNC(=O)Nc1cccc(C(F)(F)F)c1 | 6.86% (active)
70 | CC(=O)Oc1ccccc1C(=O)Nc1cc(C(C)C)ccc1C | 10.1%
71 | N#Cc1c(-c2ccc(Cl)cc2)nc(SCc2ccc(F)cc2)nc1N1CCNCC1 | 36%
72 | COc1ccc(NC(=O)c2sc3nc(-c4cnccn4)cc(-c4cccs4)c3c2N)cc1 | 43.8%
73 | CNC(=O)c1cc(-c2ccc(NC(=O)Nc3ccc(N4CCN(C)CC4)c(C(F)(F)F)c3)cc2)nc2cccnc12 | -94.6% (active)
74 | O=C(CSc1nccc(=O)[nH]1)Nc1ccc(-c2nc3ccccc3[nH]2)cc1 | 101%
75 | O=C1c2c(c3c4cccnc4[nH]c3c3ccc4ccccc4c23)C(=O)N1CCO | 48.3%
76 | CN1CCN(Cc2ccc(NC(=O)c3cncc(C#Cc4cnc5ccc(N6CCSCC6)nn45)c3)cc2C(F)(F)F)CC1 | -91.4% (active)
